# Measured values from PubChem BioAssay (NCATS).
# Records with an inconclusive call do not appear. A call without a number means that no potency is given here. Active and inactive are the calls of the source. Calls follow the shape of the dose curve; as a rule, active = well fitted inhibition curve with a large enough effect in the repeat runs; inconclusive = weak or mixed curves; inactive = flat fitted curve, though single readings scatter.
# Target: Cytochrome P450 2D6 (Homo sapiens) (UniProt P10635)
# Assay: Cytochrome P450 family 2 subfamily D member 6 (CYP2D6) small molecule antagonists: luciferase biochemical (cell-free) qHTS assay (AID 1645840); also: nearly all actives have a fitted effect of over 55% in size
# Conditions: P450-Glo CYP2D6 enzyme, luciferin luminescence, 1 h; series mostly up to 57.4 µM
# Summary of the method: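 P450-Glo luminescent screen: recombinant CYP2D6 enzyme–proluciferin substrate mix preincubated with compound 10 min at room temperature, then NADPH regeneration added for 1 h at room temperature. Detection reagent added for 20 min; luciferin light read as relative luminescence units.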
# Potency is read from the fitted curve at half-maximal effect.
# Cytochrome P450 2D6 (Homo sapiens), sequence (P10635 whole entry, looked up): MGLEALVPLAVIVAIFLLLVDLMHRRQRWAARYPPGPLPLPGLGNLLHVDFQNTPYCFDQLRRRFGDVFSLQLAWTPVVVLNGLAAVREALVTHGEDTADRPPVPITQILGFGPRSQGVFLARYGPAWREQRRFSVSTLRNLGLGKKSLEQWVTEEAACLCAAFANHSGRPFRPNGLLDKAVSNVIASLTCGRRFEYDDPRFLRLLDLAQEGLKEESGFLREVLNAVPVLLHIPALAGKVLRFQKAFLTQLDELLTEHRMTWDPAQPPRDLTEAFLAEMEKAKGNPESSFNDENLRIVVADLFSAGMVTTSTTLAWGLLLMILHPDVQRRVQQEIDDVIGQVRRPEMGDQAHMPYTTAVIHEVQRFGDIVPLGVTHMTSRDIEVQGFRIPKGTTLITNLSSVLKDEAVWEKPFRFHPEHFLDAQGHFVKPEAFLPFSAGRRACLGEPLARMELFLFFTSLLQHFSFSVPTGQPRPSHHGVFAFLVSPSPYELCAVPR
row,SMILES,Potency
1,CCOC(=O)Nc1nc2ccccc2[nH]1,3.79 µM (active)
2,O=C(O)[C@H]1CCCC[C@H]1C(=O)N1CCc2ccccc2[C@H]1CN1C(=O)c2ccccc2C1=O,inactive
3,NCc1c[nH]c(=S)n1C1CCc2c(F)cc(F)cc2C1 (configuration not stated),3.79 µM (active)
4,c1nc(NC2CCCCCC2)c2cc(CNC[C@H]3CCCO3)sc2n1,19 µM (active)
5,COc1cc(N2CCC(N(C)C)CC2)ccc1Nc1ncc(Cl)c(Nc2ccccc2P(C)(C)=O)n1,inactive
6,Cc1ccc2c(c1)C=Cc1cc(C)ccc1C2c1cn(Cc2ccc(C(=O)Nc3nn[nH]n3)o2)c(=O)[nH]c1=S,inactive
7,COCC(=O)N1CCc2cc(-c3csc(NC(=O)c4cc(OC)cc(OC)c4)n3)ccc21,inactive
8,CC(C)c1ccc(CC(=O)N2CCC[C@@H](c3cccc(OC(C)(C)C(=O)O)c3)C2)cc1,inactive
9,c1ccc(Nc2nc3c(s2)CCCc2[nH]ncc2-3)nc1,26.8 µM (active)
10,COCCN(C)Cc1ccc2nc3sc(C(=O)N(C)C4CCCCC4)cn3c2c1,inactive
11,COc1ccc(C[C@H](N)C(=O)N[C@H]2[C@@H](O)[C@H](n3cnc4c(N(C)C)ncnc43)O[C@@H]2CO)cc1,inactive
12,Cc1cn2c(N)c(Cl)cc(C(=O)NCC3CCN(CC(C)C)CC3)c2n1,4.77 µM (active)
